The record followed here is PubChem BioAssay.

Active and inactive are the calls of the source.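 Rule for the calls, unless noted: active = inhibition at or above 50% at 10 µM; inactive = inhibition below 50%.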

The nature of assay [1]: inhibitors of TNFa-induced NFkB p65 translocation, primary screen, imaging, HUVEC, MLSMR starter and 10KST1 sets (AID 438;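 active = inhibition above 20% together with a positive visual image hit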;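 note: compound added about 3h40 before a 20 min TNFalpha stimulation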;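 for inhibition: signal is the nuclear over cytoplasmic p65 intensity ratio per well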). The following applies: HUVEC TNFa-induced p65 nuclear translocation; cell count: measured here: nuclei count (cytotoxicity indicator), at 2.08 µM; inhibition: at 2 µM, stronger effect = higher value, 0% TNFa-plus-vehicle, 100% no-TNFa wells.
The nature of assay [2]: inhibitors of mutant huntingtin aggregation, primary screen, imaging, exon1htt(103Q)mCFP cells, high-content imaging (AID 483;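 active = visual image review flags a hit and inhibition of aggregation exceeds 20%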;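 note: compound exposure lasted 3 days before fixation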;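 for nuclei count: percent of the per-plate median nuclei count of sample wells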). As to conditions: exon1htt(103Q)mCFP cell line, aggregate imaging, at 2 µM; inhibition of aggregation: stronger effect = higher value; nuclei count: measured here: cell count, toxicity.
Assay [3] in a line: inhibitors of E-selectin induction by TNFa, primary screen, imaging, HUVEC, immunofluorescence, MLSMR starter and 10KST1 sets (AID 487;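 active = visually confirmed hit in the image check and inhibition above 20%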;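 for inhibition: signal is fraction of cell area covered by stained E-selectin grains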;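 for nuclei count: 100% = median nuclei count of all wells on the same plate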). The following applies: HUVEC TNFalpha-induced E-selectin immunofluorescence imaging, at 2 µM; inhibition: stronger effect = higher value; nuclei count: measured here: cell number, toxicity.
The target in assay [4] is Voltage-gated potassium channel subunit beta-2 (Rattus norvegicus) (UniProt P62483). Kind of assay: KvBeta enzyme negative modulators, primary screen, biochemical, NADPH fluorescence (AID 622;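 active = fluorescence slope higher than the sample average by over 3 SD, cut at about -0.22 in these data, passing the limit was not always enough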;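 note: slope of raw intensity against log time taken from 70 to 1610 s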). The following applies: recombinant KvBeta, 4-cyanobenzaldehyde reduction, at 10 µM, stronger effect = higher value.
Voltage-gated potassium channel subunit beta-2 (Rattus norvegicus), sequence (P62483 whole entry, looked up): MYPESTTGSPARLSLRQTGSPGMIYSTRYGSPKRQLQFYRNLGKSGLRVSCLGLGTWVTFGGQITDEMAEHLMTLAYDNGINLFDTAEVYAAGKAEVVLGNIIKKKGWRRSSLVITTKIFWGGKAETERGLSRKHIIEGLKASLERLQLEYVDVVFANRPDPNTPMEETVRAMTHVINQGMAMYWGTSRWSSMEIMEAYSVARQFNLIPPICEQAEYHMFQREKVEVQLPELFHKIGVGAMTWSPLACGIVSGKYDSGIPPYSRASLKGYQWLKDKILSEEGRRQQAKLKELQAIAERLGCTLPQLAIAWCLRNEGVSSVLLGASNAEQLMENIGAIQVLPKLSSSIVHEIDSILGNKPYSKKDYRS
For assay [5] the target is unchanged. As to the kind of experiment: KvBeta positive modulators, primary screen, biochemical, NADPH fluorescence (AID 623;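 active = NADPH fluorescence slope more negative than the mean of all samples by about 3 SD, 99.7% confidence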;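 note: fluorescence intensity change per second fitted from 20 to 320 s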). The following applies: Recombinant KvBeta, NADPH fluorescence decrease slope, 10 min; at 10 µM; stronger effect = lower value.
The target in assay [6] is Alpha-2C adrenergic receptor (Homo sapiens) (UniProt P18825). Kind of assay: modulators of alpha2C/GIRK thallium flux, primary screen, cell-based, HEK293 alpha2C/GIRK1/2 (AID 624;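 active = fluorescence slope after compound addition differing from the mean of all screened samples at 99.7% confidence, in either direction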;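 note: slope of fluorescence ratio to pre-addition baseline per second over 15 to 24 s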). As to conditions: thallium flux BTC fluorescence, at 10 µM, actives lie on both sides.
Alpha-2C adrenergic receptor (Homo sapiens), sequence (P18825 whole entry, looked up): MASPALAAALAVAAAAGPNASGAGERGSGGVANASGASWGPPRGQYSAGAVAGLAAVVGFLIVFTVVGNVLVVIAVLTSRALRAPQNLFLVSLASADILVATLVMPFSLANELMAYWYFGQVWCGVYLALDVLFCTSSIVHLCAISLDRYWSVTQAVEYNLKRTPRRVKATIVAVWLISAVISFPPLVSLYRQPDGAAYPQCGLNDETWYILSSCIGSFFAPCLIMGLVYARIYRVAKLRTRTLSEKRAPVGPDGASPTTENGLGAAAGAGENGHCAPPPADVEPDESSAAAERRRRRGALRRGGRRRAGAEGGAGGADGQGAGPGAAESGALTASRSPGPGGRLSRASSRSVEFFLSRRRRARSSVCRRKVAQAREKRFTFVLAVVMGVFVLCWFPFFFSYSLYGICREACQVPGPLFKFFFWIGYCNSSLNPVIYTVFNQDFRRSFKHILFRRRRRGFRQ
Assay [7] is described as follows: inhibitors of Sendai virus-induced IRF3 signaling, primary screen, TLR/RLR signaling modifier project, cell-based, Sendai virus stimulus, luciferase, 10K MLSCN set (AID 602276).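 Note: firefly luciferase from ISG56 promoter only with Renilla not read in this screen; 0% = Sendai virus plus DMSO and 100% = medium plus DMSO without virus.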 As to conditions: HEK293 RL24 IRF3 luciferase reporter, at 10 µM, stronger effect = higher value. In general terms: In a reporter assay the amount or activity of a reporter protein is the signal.
A short description of assay [8]: inhibitors of poly I:C-induced TLR3 signaling, primary screen, cell-based, poly I:C stimulus, luciferase, 10K MLSCN set (AID 602277;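 active = inhibition of the reporter signal at or above 50%; inactive = inhibition below 50%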). As to conditions: HEK293-TLR3 RL24 IRF3 luciferase reporter, at 10 µM, stronger effect = higher value.

A word on the inhibition: it is the change of the read-out against control, counted positive when it falls. As for `O=C(O)c1cc2nc(-c3ccc(F)cc3)cc(C(F)(F)F)n2n1`, the cell count in assay [1] was determined as 435. Moreover, the inhibition in assay [1] is 4.9% (inactive); in assay [3], 26.5% (inactive); in assay [7], 0.989% (inactive); in assay [8], 19.6% (inactive). The inhibition of aggregation in assay [2] is -0.7% (inactive). Also, the nuclei count in assay [2] worked out at 97.9%; in assay [3], 110%. For the same compound, in assay [4], the fluorescence slope was -0.385 (inactive). In addition, in assay [5], the NADPH fluorescence slope is -4.1e-05 (inactive). In addition, in assay [6], the slope was 0.00272 (inactive).
On to `CC1CCN(c2nc3c(c(=O)[nH]c(=O)n3C)n2CCSc2ncccn2)CC1`, for which, in assay [1], the cell count amounted to 548. Moreover, the inhibition in assay [1] is 0.8% (inactive); in assay [3], -15.9% (inactive); in assay [7] it was 8.83% (inactive); in assay [8], 24.8% (inactive). Further, the inhibition of aggregation in assay [2] was -8.6% (inactive). Also, the nuclei count in assay [2] was 83.9%; in assay [3], 118%. In assay [4], the fluorescence slope is -0.43 (inactive). Further, the NADPH fluorescence slope in assay [5] is -8.7e-05 (inactive). Moreover, the slope in assay [6] is 0.00584 (inactive).
On to `CC(=O)c1cccc(NS(=O)(=O)c2ccc3c(c2)oc(=O)n3C)c1`, for which the cell count in assay [1] was 299. The inhibition was -9% (inactive) in assay [1], -52% (inactive) in assay [3], 6.35% (inactive) in assay [7] and 2.39% (inactive) in assay [8]. For the same compound, in assay [2], the inhibition of aggregation was 0.5% (inactive). In addition, the values for the nuclei count in assay [2] and in assay [3] were 119% and 117%, respectively. Further, in assay [4], the fluorescence slope is -0.437 (inactive). For the same compound, the NADPH fluorescence slope in assay [5] is -2.3e-05 (inactive). Besides, in assay [6], the slope is 0.00511 (inactive).
Take `COC(=O)COc1cccc(NC(=O)COc2ccccc2)c1`: in assay [1], the cell count came out at 349. Besides, the inhibition is -2.7% (inactive) in assay [1], -94.8% (inactive) in assay [3], 1.13% (inactive) in assay [7] and 20.7% (inactive) in assay [8]. Further, in assay [2], the inhibition of aggregation was -0.4% (inactive). Besides, the nuclei count came out at 115% in assay [2] and 104% in assay [3]. For the same compound, in assay [4], the fluorescence slope is -0.336 (inactive). Moreover, the NADPH fluorescence slope in assay [5] is 3.4e-07 (inactive). In addition, the slope in assay [6] was 0.00642 (inactive).
With `CC(Oc1ccc(Cl)cc1Cl)C(=O)Nc1ncccn1` (centres undefined), in assay [1], the cell count worked out at 433. The inhibition in assay [1] is 2.5% (inactive); in assay [3] it was 51.5% (inactive); in assay [7], -4.61% (inactive); in assay [8], -6.91% (inactive). For the same compound, the inhibition of aggregation in assay [2] is -1% (inactive). The nuclei count was found to be 102% in assay [2] and 124% in assay [3]. For the same compound, the fluorescence slope in assay [4] was -0.409 (inactive). Moreover, in assay [5], the NADPH fluorescence slope was 9.1e-05 (inactive). Moreover, in assay [6], the slope is 0.006 (inactive).
Consider `Cc1nn(-c2ccc(Cl)cc2)c2sc(C(=O)N3CCN(c4ccccn4)CC3)cc12`, for which, in assay [1], the cell count came to 571. The inhibition in assay [1] was -3.6% (inactive); in assay [3] it was 42.5% (inactive); in assay [7] it was 9.58% (inactive); in assay [8], -7.18% (inactive). Moreover, the inhibition of aggregation in assay [2] is 1.7% (inactive). The nuclei count in assay [2] stood at 95.6%; in assay [3] it was 108%. Moreover, in assay [4], the fluorescence slope is -0.612 (inactive). Also, the NADPH fluorescence slope in assay [5] was -2.4e-05 (inactive). The slope in assay [6] is 0.011 (active).
On to `COC(=O)c1cn(NC(=O)C2CCCO2)c(=O)c2ccccc12` (centres undefined), for which the cell count in assay [1] came out at 415. For the same compound, the inhibition in assay [1] was -2.5% (inactive); in assay [3] it was -39.1% (inactive); in assay [7], 11.6% (inactive); in assay [8] it was 20.9% (inactive). The inhibition of aggregation in assay [2] was 12.6% (inactive). The nuclei count is 103% in assay [2] and 89.7% in assay [3]. For the same compound, the fluorescence slope in assay [4] is -0.462 (inactive). Besides, the NADPH fluorescence slope in assay [5] is -3.7e-05 (inactive). Also, the slope in assay [6] was 0.0068 (inactive).
Take `COc1ccc(-c2cc3c(=O)n(CC(=O)NC4CCN(Cc5ccccc5)CC4)ncn3n2)cc1`: the cell count in assay [1] was found to be 296. Besides, the inhibition in assay [1] was 2.8% (inactive); in assay [3] it was 2.5% (inactive); in assay [7] it was -14.7% (inactive); in assay [8] it was -13.3% (inactive). The inhibition of aggregation in assay [2] was 0.5% (inactive). The nuclei count in assay [2] turned out to be 91.9%; in assay [3], 90.8%. Besides, in assay [4], the fluorescence slope was -0.404 (inactive). The NADPH fluorescence slope in assay [5] was -4.1e-05 (inactive). The slope in assay [6] was 0.00479 (inactive).
With `O=C(CSc1ncnc2c1oc1ccccc12)Nc1ccccc1F`, the cell count in assay [1] is 613. Also, the inhibition in assay [1] is -13.5% (inactive); in assay [3], -10.1% (inactive); in assay [7], 1.97% (inactive); in assay [8] it was 16.6% (inactive). The inhibition of aggregation in assay [2] was -13.9% (inactive). The nuclei count in assay [2] was determined as 107%; in assay [3] it was 116%. In assay [4], the fluorescence slope is -0.549 (inactive). The NADPH fluorescence slope in assay [5] is 3.9e-06 (inactive). Moreover, in assay [6], the slope is 0.00808 (inactive).
With `O=C(O)c1ccc2c3c(ncnc13)-c1ccccc1C2=O`, the cell count in assay [1] came to 336. For the same compound, the inhibition in assay [1] is -10.1% (inactive); in assay [3] it was -34.1% (inactive); in assay [7] it was 18.4% (inactive); in assay [8], 26.7% (inactive). Moreover, in assay [2], the inhibition of aggregation is -50.8% (inactive). Besides, the results for the nuclei count in assay [2] and in assay [3] were 9.6% and 93%, respectively. The fluorescence slope in assay [4] is -0.155 (inactive). In addition, the NADPH fluorescence slope in assay [5] is -4.9e-06 (inactive). For the same compound, the slope in assay [6] was 0.0028 (inactive).
In the case of `CC(=O)c1ccc(OC(=O)c2cccs2)cc1`, in assay [1], the cell count was 305. Further, the inhibition is 3.8% (inactive) in assay [1], -41.6% (inactive) in assay [3], -3.03% (inactive) in assay [7] and 22.4% (inactive) in assay [8]. Further, the inhibition of aggregation in assay [2] was -6.3% (inactive). Moreover, the figures for the nuclei count in assay [2] and in assay [3] were 99.1% and 105%, respectively. Further, the fluorescence slope in assay [4] was -0.498 (inactive). The NADPH fluorescence slope in assay [5] was -1.8e-05 (inactive). Moreover, in assay [6], the slope is 0.00631 (inactive).
Regarding `CC1CN(C(=O)c2cc3cc(Cl)cc(Cl)c3oc2=O)CC(C)O1` (centres undefined), the cell count in assay [1] is 365. Besides, the inhibition in assay [1] was 5.6% (inactive); in assay [3] it was -24.5% (inactive); in assay [7], 11.6% (inactive); in assay [8], 23.5% (inactive). Further, in assay [2], the inhibition of aggregation was 1% (inactive). In addition, the nuclei count in assay [2] was 104%; in assay [3], 100%. Also, the fluorescence slope in assay [4] was -0.474 (inactive). Also, the NADPH fluorescence slope in assay [5] was -4.7e-06 (inactive). For the same compound, the slope in assay [6] is 0.00693 (inactive).
On to `Cc1cccc(-c2cc3nc4c(c(N5CCC6(CC5)OCCO6)n3n2)CCCC4)c1`, for which, in assay [1], the cell count came out at 627. In addition, the inhibition in assay [1] was -5.5% (inactive); in assay [3], -139% (inactive); in assay [7], -1.5% (inactive); in assay [8], -27.3% (inactive). The inhibition of aggregation in assay [2] is 19.8% (inactive). Also, the nuclei count turned out to be 116% in assay [2] and 156% in assay [3]. Besides, in assay [4], the fluorescence slope is -0.419 (inactive). The NADPH fluorescence slope in assay [5] was 4.7e-05 (inactive). Also, the slope in assay [6] is 0.00699 (inactive).
`COc1ccc(C(CC(=O)O)NC(=O)c2ccccc2)cc1OC` (centres undefined): in assay [1], the cell count amounted to 317. Besides, the inhibition in assay [1] is -1.6% (inactive); in assay [3], -9% (inactive); in assay [7], 9.8% (inactive); in assay [8] it was 28.8% (inactive). The inhibition of aggregation in assay [2] was -6.3% (inactive). Also, the nuclei count in assay [2] turned out to be 116%; in assay [3], 106%. In assay [4], the fluorescence slope is -0.311 (inactive). In addition, the NADPH fluorescence slope in assay [5] was 1e-05 (inactive). Moreover, the slope in assay [6] was 0.00391 (inactive).
